The record followed here is PubChem BioAssay (NCATS).

“And” between values parts separate entries of the source, which are not always exact repeats. Identical values can stand only once. Records with an inconclusive call do not appear. More than one record can exist for a structure, and the calls need not agree. The source made the active and inactive calls. Unless noted, calls follow the shape of the dose curve; as a rule, active = well fitted curve in the direction sought with a large enough effect; inconclusive = small, poorly fitted or top-dose-only effect, or another doubt; inactive = no such curve, though single readings can be large; an effect the other way counts as inactive or inconclusive.

A short description of experiment [1]: Primary qHTS for inhibitors of La Crosse Virus (LACV) - induced cell death in SH-SY5Y cells (AID 1508616).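 Also: top concentration of the series differs between compounds; 0% = infected DMSO wells and 100% = uninfected DMSO wells; higher means more rescue of cells from virus-induced death.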 As to conditions: SH-SY5Y LACV cytopathicity rescue, ATP luminescence, 6 d; series mostly up to 4.29 µM. The procedure, abridged:
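Readout was luminescence from ATPLite 1step added after a 6-day LACV infection (0.01 MOI) of SH-SY5Y cells that had received pin-transferred compound 24 hr after seeding.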

The target of experiment [2] is Calcium and integrin-binding protein 1 (Homo sapiens) (UniProt Q99828). Kind of experiment: Validation qHTS for Identification of Calcium Integrin Binding protein 1 (CIB1) Competitor (AID 1508618). Also: potency is read from the fitted curve at half-maximal effect. As to conditions: CIB1-GST / FITC-alphaIIb peptide fluorescence polarization; series mostly up to 114 µM. The essentials: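 CIB1-GST (1 uM final) in 5 mM HEPES pH 7.4, 125 mM NaCl, 5 mM CaCl2, 0.01% Tween20 was preincubated 15 min at room temperature with compound (up to 114 uM), then FITC-alphaIIb peptide (100 nM) added for 15 min; fluorescence polarization read.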
Sequence of Calcium and integrin-binding protein 1 (Homo sapiens) (Q99828 whole entry, looked up): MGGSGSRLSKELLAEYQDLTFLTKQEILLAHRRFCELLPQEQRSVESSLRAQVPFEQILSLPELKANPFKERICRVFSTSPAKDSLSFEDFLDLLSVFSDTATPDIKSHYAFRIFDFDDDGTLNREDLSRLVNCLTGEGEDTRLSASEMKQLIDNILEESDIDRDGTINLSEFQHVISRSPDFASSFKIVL

For experiment [3] the target is unchanged. Briefly: Primary qHTS for Identification of Calcium Integrin Binding Protein 1 (CIB1) Competitor (AID 1508620). Also: potency is read from the fitted curve at half-maximal effect. The note with it: CIB1-GST / FITC-alphaIIb peptide fluorescence polarization; series mostly up to 57.7 µM. The procedure, abridged: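 Fluorescence polarization competition: CIB1-GST (1 uM final) preincubated with compound 15 min at room temperature, then FITC-labeled alphaIIb peptide (100 nM final) added for another 15 min. Polarization read at Ex 480/Em 540.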

A short description of experiment [4]: Primary qHTS for small molecule stabilizers of the endoplasmic reticulum resident proteome: Secreted ER Calcium Modulated Protein (SERCaMP) assay (AID 1508630). Also: % is scaled to controls: 0 for no effect and ±100 for the full control effect. As to conditions: SH-SY5Y GLuc-SERCaMP (Gaussia luciferase released on ER calcium loss) secretion, thapsigargin, luminescence; series mostly up to 38.4 µM. The procedure, abridged: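 GLuc-SERCaMP-expressing SH-SY5Y cells, pretreated 16 h with compound, are challenged with thapsigargin to empty ER calcium stores; after 4 h, coelenterazine is added directly to the medium and luminescence is imaged.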

Experiment [5] in a line: Confirmatory qHTS for small molecule stabilizers of the endoplasmic reticulum resident proteome: Secreted ER Calcium Modulated Protein (SERCaMP) assay (AID 1508628). Also: nearly all actives have a fitted effect of over 40% in size. Also: potency is read from the fitted curve at half-maximal effect. The note with it: SERCaMP secreted luciferase ER calcium/proteostasis reporter; series mostly up to 76.3 µM. The essentials: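 We seeded SH-SY5Y-GLuc-SERCaMP cells, added compounds (three concentrations in the primary run, eleven up to 76.6 uM in confirmation), incubated 16 h, depleted ER calcium with thapsigargin, and read luciferase 4 h later.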

Experiment [6] can be described thus: Cell Viability qHTS for small molecule stabilizers of the endoplasmic reticulum resident proteome (AID 1508629).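 Also: compound exposure about 46 h in total before the viability read.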 Also: potency is read from the fitted curve at half-maximal effect.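 As to max response: human SH-SY5Y neuroblastoma cells carrying the GLuc-SERCaMP reporter; % is scaled to controls: 0 for no effect and ±100 for the full control effect.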 As to conditions: cell viability counter-screen, 100 nM thapsigargin for final 4 h.
Experiment [7] in a line: A High-Content qHTS Against Drug Library for the Identification of Small Molecules that Inhibit DYT1 Early Onset Primary Dystonia-Associated Cell Pathology (AID 1645839; calls by dose curve). The note with it: HEK293 Flp-In EGFP-delE TorsinA, punctate imaging, 48 h; series mostly up to 46.1 µM. The essentials:
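Readout: %pathology, the punctate EGFP-TorsinA distribution from imaging, as the primary channel and cell count as the toxicity counterscreen. HEK293 Flp-In cells expressing delE TorsinA were induced with tetracycline and treated with compound for 48 h.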

Experiment [8] has as its target Cytochrome P450 2D6 (Homo sapiens) (UniProt P10635). Kind of experiment: Cytochrome P450 family 2 subfamily D member 6 (CYP2D6) small molecule antagonists: luciferase biochemical (cell-free) qHTS assay (AID 1645840; active = well fitted curve in the direction sought with a large enough effect in the repeat runs; an effect the other way counts as inactive or inconclusive; also: nearly all actives have a fitted effect of over 55% in size; also: potency is read from the fitted curve at half-maximal effect). As to conditions: P450-Glo CYP2D6 enzyme, luciferin luminescence, 1 h; series mostly up to 57.4 µM. The essentials:
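P450-Glo luminescent screen: recombinant CYP2D6 enzyme–proluciferin substrate mix preincubated with compound 10 min at room temperature, then NADPH regeneration added for 1 h at room temperature. Detection reagent added for 20 min; luciferin light read as relative luminescence units.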

The nature of experiment [9]: Counterscreen qHTS for small molecule stabilizers of the endoplasmic reticulum resident proteome: GLuc-NoTag assay (AID 1508627). Also: potency is read from the fitted curve at half-maximal effect. As to conditions: Gaussia luciferase NoTag secretion counterscreen, luminescence, thapsigargin 100 nM for final 4 h; series mostly up to 76.4 µM. The essentials: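 SH-SY5Y cells stably expressing constitutively secreted GLuc (no SERCaMP tag) were pre-incubated 5 h, treated with compound for 19 h, then 100 nM thapsigargin for 4 h at 37C; medium GLuc read by coelenterazine luminescence.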

Sequence of Cytochrome P450 2D6 (Homo sapiens) (P10635 whole entry, looked up): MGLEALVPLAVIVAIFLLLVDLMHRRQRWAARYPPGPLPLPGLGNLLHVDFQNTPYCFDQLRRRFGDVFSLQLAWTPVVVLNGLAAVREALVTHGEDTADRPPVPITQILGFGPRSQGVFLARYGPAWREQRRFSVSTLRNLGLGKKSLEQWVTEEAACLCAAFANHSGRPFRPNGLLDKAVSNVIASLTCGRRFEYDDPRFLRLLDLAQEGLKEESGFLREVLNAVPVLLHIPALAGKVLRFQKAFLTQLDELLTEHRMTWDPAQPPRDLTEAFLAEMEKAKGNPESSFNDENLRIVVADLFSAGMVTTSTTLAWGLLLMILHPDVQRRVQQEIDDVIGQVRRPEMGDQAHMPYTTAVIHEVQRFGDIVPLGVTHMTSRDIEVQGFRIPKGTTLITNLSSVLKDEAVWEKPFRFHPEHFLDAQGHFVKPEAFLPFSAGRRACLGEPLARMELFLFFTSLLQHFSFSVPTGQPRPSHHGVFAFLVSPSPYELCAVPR

On to `COc1ccccc1OCC(O)CN1CCN(CC(=O)Nc2c(C)cccc2C)CC1` (stereo unspecified), for which the Potency entry in [1], in [2], in [3] and in experiment [4] was “inactive” each time.

As to `CC(CCc1ccc(O)cc1)NCCc1ccc(O)c(O)c1` (stereo unspecified), the Potency result in [1], in experiment [2] and in [3] was “inactive” in each case. Also, the Potency in experiment [5] was 31.6 µM (active) and 39.8 µM (active) and 50.1 µM (active). For the same compound, in experiment [6], the max response is 27% (inactive).

Consider `CCN1CCCC1CNC(=O)c1cc(S(=O)(=O)CC)c(N)cc1OC` (stereo unspecified), for which the Potency result in experiment [1], in experiment [2], in experiment [3], in experiment [4] and in [7] was “inactive” each time.

Regarding `COc1ccccc1N1CCN(CC(O)COc2cccc3ccccc23)CC1` (stereo unspecified), the Potency entry in experiment [1], in [2], in experiment [3] and in experiment [4] was “inactive” throughout. In [8], the Potency is 0.436 µM (active).

For `Cc1cn([C@H]2C=C[C@@H](CO)O2)c(=O)[nH]c1=O`, the Potency result in experiment [1], in [2], in [3], in experiment [4], in experiment [7] and in experiment [8] was “inactive” throughout.

As to `COc1ccccc1OCCNCC(O)COc1cccc2[nH]c3ccccc3c12` (stereo unspecified), the Potency result in experiment [1], in experiment [2], in experiment [3], in [5] and in experiment [4] was “inactive” each time. The Potency in [9] was 44.7 µM (active) and 35.5 µM (active); in [6], 25.1 µM (active); in [8], 1.95 µM (active).

With `CN(C)c1nc(N(C)C)nc(N(C)C)n1`, the Potency entry in experiment [1], in experiment [2], in experiment [3] and in experiment [4] was “inactive” in each case.

`C[C@H]1c2cccc(O)c2C(O)=C2C(=O)[C@]3(O)C(O)=C(C(N)=O)C(=O)[C@@H](N(C)C)[C@@H]3[C@@H](O)[C@@H]21`: the Potency result in experiment [1], in experiment [2], in experiment [3], in experiment [4], in experiment [7] and in experiment [8] was “inactive” in each case.

Turning to `CN1CCN(C2=Nc3cc(Cl)ccc3Nc3ccccc32)CC1`, the Potency result in experiment [1] and in experiment [2] was “inactive” each time.

As for `NC12CC3CC(CC(C3)C1)C2`, the Potency entry in experiment [1], in experiment [2], in experiment [3], in experiment [9], in [5] and in experiment [4] was “inactive” in each case. The max response in experiment [6] was 12.2% (inactive) and 7.67% (inactive).

With `O=c1c(-c2ccc(O)cc2)coc2cc(O)cc(O)c12`, the Potency entry in experiment [1], in experiment [2], in [3] and in [4] was “inactive” each time.

For the compound `Clc1ccc(C(c2ccccc2Cl)C(Cl)Cl)cc1` (stereo unspecified), the Potency result in experiment [1], in experiment [2], in experiment [3], in experiment [4] and in experiment [8] was “inactive” throughout.

On to `CN1C(C(=O)Nc2ccccn2)=C(O)c2ccccc2S1(=O)=O`, for which the Potency entry in experiment [1], in [2], in [3], in experiment [4] and in [8] was “inactive” in each case.

Take `NC(=O)NO`: the Potency entry in experiment [1], in experiment [2], in experiment [3] and in [4] was “inactive” each time.

With `CC(C)NCC(O)COc1ccc(CCOCC2CC2)cc1` (stereo unspecified), the Potency entry in experiment [1], in experiment [2], in experiment [3], in experiment [4] and in experiment [8] was “inactive” each time.

As for `Cc1cc(C(C)(C)C)c(O)c(C)c1CC1=NCCN1`, the Potency entry in [1], in experiment [2], in experiment [3], in experiment [4] and in experiment [7] was “inactive” in each case. Moreover, the Potency in experiment [8] is 1.95 µM (active).

Consider `Cn1cnc2c1c(=O)[nH]c(=O)n2C`, for which the Potency result in experiment [1], in experiment [2], in [3] and in [4] was “inactive” throughout.

`COc1ccc2c(c1)c(CC(=O)O)c(C)n2C(=O)c1ccc(Cl)cc1`: the Potency entry in experiment [1], in [2], in experiment [3], in experiment [4] and in experiment [8] was “inactive” throughout.

Regarding `O=C(CCCN1CCC(O)(c2ccc(Cl)cc2)CC1)c1ccc(F)cc1`, the Potency entry in [1], in [2] and in experiment [3] was “inactive” throughout.

`O=C(c1ccc(F)cc1)C1CCN(CCn2c(=O)[nH]c3ccccc3c2=O)CC1`: the Potency entry in experiment [1], in [2], in [3], in experiment [9] and in experiment [4] was “inactive” in each case.

As for `Cc1ccc(-c2cc(C(F)(F)F)nn2-c2ccc(S(N)(=O)=O)cc2)cc1`, the Potency entry in experiment [1], in [2], in [3] and in [4] was “inactive” throughout. Moreover, the Potency in experiment [8] is 13.8 µM (active).

`Clc1ccc2c(c1)C(N1CCNCC1)=Nc1ccccc1O2`: the Potency result in [1], in experiment [2], in experiment [3], in [9], in experiment [5] and in experiment [4] was “inactive” in each case. Besides, the Potency entry in experiment [7] was “inactive”. In experiment [6], the max response was -4.18% (inactive). Besides, the Potency in experiment [8] is 4.36 µM (active).

For the compound `CC(C(=O)O)c1cccc(C(=O)c2ccccc2)c1` (stereo unspecified), the Potency result in experiment [1] is “inactive”.

With `C[C@](N)(Cc1ccc(O)c(O)c1)C(=O)O`, the Potency entry in experiment [1], in [2], in experiment [3] and in experiment [4] was “inactive” each time.

`OCCN(CCO)c1nc(N2CCCCC2)c2nc(N(CCO)CCO)nc(N3CCCCC3)c2n1`: the Potency result in [1], in experiment [9] and in experiment [4] was “inactive” throughout. The Potency in [2] is 14.1 µM (active); in experiment [3] it was “inactive and 11.2 µM (active)”; in experiment [5], 31.6 µM (active); in experiment [8], 4.9 µM (active).

As to `CN1CCC(=C2c3ccccc3C=Cc3ccccc32)CC1`, the Potency entry in [1], in experiment [2], in [3] and in experiment [9] was “inactive” throughout. Also, the Potency is 20 µM (active) and 15.8 µM (active) in experiment [5]; 2.19 µM (active) in experiment [8].

On to `Cn1ccc2cc3c(cc21)CCN3C(=O)Nc1cccnc1`, for which the Potency result in experiment [1], in experiment [2], in experiment [3], in experiment [4] and in experiment [8] was “inactive” each time.

On to `NS(=O)(=O)c1cc2c(cc1Cl)NCNS2(=O)=O`, for which the Potency entry in experiment [1], in experiment [2], in experiment [3], in [4], in experiment [7] and in experiment [8] was “inactive” in each case.

Consider `CC(C)NCC(O)c1ccc(O)c(O)c1` (stereo unspecified), for which the Potency result in experiment [1], in [2], in experiment [3], in experiment [5] and in experiment [4] was “inactive” in each case.
